# About 83,000 compounds went through this panel and 20% of them were active in at least one assay; those are over-represented in the sample as a whole.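 Single-dose data. Exposure time 48 hours. Values below 10 considered active.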 A number with no mark means an inactive call. Activity calls are given as the source filed them.
# Tested on: MDA-MB-468 breast
# Assay: NCI-60 one-dose screen, 48 h (100 = growth as untreated, 0 = no growth, -100 = all killed)
# Conditions: 10 µM unless noted
row,SMILES,growth
1,COc1ccc(Nc2nn3c(SCC(=O)c4ccc(C)cc4)nnc3s2)cc1,87.1%
2,CCOC(=O)C1=C(C)NC(=S)NC1c1ccccc1 (stereo unspecified),98.3%
3,OC(c1ccccc1)(c1ccccc1)C(F)(F)F,113%
4,Cc1c(O)c(=O)ccn1C1CCC(CC2CCC(n3ccc(=O)c(O)c3C)CC2)CC1 (stereo unspecified),0.337% (active)
5,CCOC(=O)c1ccccc1NC(c1ccccc1)c1ccc2cccnc2c1O (stereo unspecified),8.19% (active)
6,CC1=C2[C@@H](CC1)[C@]1(C)O[C@@](C3CCCCC3)(C[C@H]1OC(=O)CO)[C@H]2OC(=O)/C=C/c1ccccc1,87.6%
7,Cc1ccc(-c2cn3cc([N+](=O)[O-])ccc3n2)cc1,56.3%
8,O=C(Nc1ccccc1C(=O)NCC1CC1)c1cccs1,102%
9,COc1cccc(NC(=O)c2sc3nc4c(cc3c2N)CCCC4)c1,9.67% (active)
10,N=C1c2nc3n(c2C(=O)c2nc4n(c21)CCCC4)CCCC3,68.1%
11,Cn1c(=O)c2[nH]c(=S)n(Cc3ccccc3)c2n(C)c1=O,115%
12,C=CCSC1=NC2C(N(CC)C(=O)N2CC)N1/N=C/C=C/c1ccccc1OC (stereo unspecified),29.6%
13,Cc1cccc(C)c1NC(=O)CSC(=S)N1CCN(CCOCCO)CC1,127%
14,O=Cc1cc2ccccc2nc1Nc1nccs1,57.2%
15,COC(=O)c1cc2c(=O)[nH]cc3c2c(n1)CCC3,97.7%
16,N#CCCCCCn1c2ccccc2c2c3[nH]c(=O)[nH]c(=O)c3c3c4ccccc4n(CCCCCC#N)c3c21,69.7%
